Data on nine compounds can be found in PubChem BioAssay (NCI).

The nature of experiment [1]: NCI Yeast Anticancer Drug Screen. Data for the rad50 strain (AID 155).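 Further: 0% = growth of vehicle-only cultures of the same strain.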 The note with it: S. cerevisiae rad50 strain growth inhibition, active compounds read high. The method in brief: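 DNA repair mutant yeast, compound exposure, growth read-out; inhibition is taken relative to vehicle.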
Experiment [2] in a line: NCI Yeast Anticancer Drug Screen. Data for the mec2-1 strain (AID 157). The note with it: S. cerevisiae mec2-1 strain, active compounds read high. A digest of the protocol:
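Growth inhibition is read against vehicle-treated controls after compound exposure of the mec2-1 yeast strain, which is defective in DNA damage repair or cell cycle control.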

The nature of experiment [3]: NCI Yeast Anticancer Drug Screen. Data for the sgs1 mgt1 strain (AID 161).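 Further: 0% = growth of cultures given vehicle only.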 The note with it: S. cerevisiae sgs1 mgt1 strain, active compounds read high. The method in brief:
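Yeast cells carrying a defined DNA-repair defect were exposed to test compounds. Growth inhibition was measured relative to vehicle-treated controls.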

The nature of experiment [4]: NCI Yeast Anticancer Drug Screen. Data for the cln2 rad14 strain (AID 165).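 Further: 0% = growth equal to vehicle treated cultures.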 To be noted: S. cerevisiae cln2 rad14 strain, active compounds read high. The method in brief: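 Growth inhibition, relative to vehicle-treated controls, is the read-out. The test organism is a yeast strain with defined genetic alterations, cln2 rad14.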
The nature of experiment [5]: NCI Yeast Anticancer Drug Screen. Data for the bub3 strain (AID 167). The note with it: S. cerevisiae bub3 mutant strain, active compounds read high. The method in brief: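 In this screen, a yeast mutant lacking normal mitotic checkpoint function is challenged with compound. Relative growth versus vehicle gives the inhibition value.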
Experiment [6] is described as follows: NCI Yeast Anticancer Drug Screen. Data for the mlh1 rad18 strain (AID 175). The note with it: S. cerevisiae mlh1 rad18 strain growth inhibition, active compounds read high. A digest of the protocol: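 Cells of a genetically altered yeast strain, deficient in DNA damage repair, were treated with compound. Their growth was then compared with that of vehicle-treated cultures to give inhibition.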

Where [7] appears, read: at 5.0 µM (retest, dose inferred, filed as 0.5).
Where [8] appears, read: at 50.0 µM (retest, dose inferred, filed as 5.0).

The panel holds about 79,000 compounds, 15% with a hit somewhere; the sample as a whole holds those more often. Unmarked numbers belong to inactive results. Active and inactive are the calls of the source. No stated cut-off is given here; in the data, active means growth inhibition above about 70%; inactive means the rest.

For the compound `O=C(O)/C=C/c1ccc(Cl)c(Cl)c1`, the growth inhibition in experiment [1] (setting [7]) is 9%; in experiment [1] (setting [8]) it was 83% (active); in experiment [1] (at 50.0 µM), 93.1% (active); in experiment [2] (setting [7]) it was -15%; in experiment [2] (setting [8]), 55%; in experiment [2] (at 50.0 µM), 64.3%. Also, the growth inhibition is 11% in experiment [3] (setting [7]); 59% in experiment [3] (setting [8]); 55.1% in experiment [3] (at 50.0 µM); 19% in experiment [4] (setting [7]); 45% in experiment [4] (setting [8]); 63.5% in experiment [4] (at 50.0 µM). Further, the growth inhibition in experiment [5] (setting [7]) was -1%; in experiment [5] (setting [8]) it was 77% (active); in experiment [5] (at 50.0 µM), 86.8% (active); in experiment [6] (setting [7]) it was -17%; in experiment [6] (setting [8]) it was 90% (active); in experiment [6] (at 50.0 µM), 92.9% (active).
On to `C=C(C#N)C(=O)OCC(CC)CC.C=C(C#N)C(=O)OCC(CC)CC.CS(C)=O.CS(C)=O.Nc1c(N=Nc2ccc(-c3ccc(N=Nc4cc(S(=O)(=O)[O-])c5ccccc5c4N)cc3)cc2)cc(S(=O)(=O)[O-])c2ccccc12.[Pt+2]`, for which the growth inhibition in experiment [1] (setting [7]) was -13%; in experiment [1] (setting [8]) it was 98% (active); in experiment [1] (at 50.0 µM) it was 96.8% (active); in experiment [2] (setting [7]), 6%; in experiment [2] (setting [8]), 98% (active); in experiment [2] (at 50.0 µM) it was 96.9% (active). In addition, the growth inhibition was 1% in experiment [3] (setting [7]); 97% (active) in experiment [3] (setting [8]); 96.5% (active) in experiment [3] (at 50.0 µM); -1% in experiment [4] (setting [7]); 98% (active) in experiment [4] (setting [8]); 95.8% (active) in experiment [4] (at 50.0 µM). Moreover, the growth inhibition in experiment [5] (setting [7]) was 3%; in experiment [5] (setting [8]), 98% (active); in experiment [5] (at 50.0 µM), 92.9% (active); in experiment [6] (setting [7]), -6%; in experiment [6] (setting [8]), 97% (active); in experiment [6] (at 50.0 µM), 96.5% (active).
`CC12OC1C(=O)c1ccccc1C2=O` (configuration not stated): the growth inhibition in experiment [1] (setting [7]) is 4%; in experiment [1] (setting [8]) it was 85% (active); in experiment [1] (at 50.0 µM) it was 88.5% (active); in experiment [2] (setting [7]), 15%; in experiment [2] (setting [8]), 93% (active); in experiment [2] (at 50.0 µM) it was 92.1% (active). Besides, the growth inhibition in experiment [3] (setting [7]) was 9%; in experiment [3] (setting [8]) it was 87% (active); in experiment [3] (at 50.0 µM), 89.9% (active); in experiment [4] (setting [7]), 19%; in experiment [4] (setting [8]), 65%; in experiment [4] (at 50.0 µM), 57.6%. Moreover, the growth inhibition was 9% in experiment [5] (setting [7]); 96% (active) in experiment [5] (setting [8]); 90.9% (active) in experiment [5] (at 50.0 µM); -2% in experiment [6] (setting [7]); 95% (active) in experiment [6] (setting [8]); 81.6% (active) in experiment [6] (at 50.0 µM).
For the compound `CC1=NOC(=O)/C1=C/C=C/c1ccccc1`, the growth inhibition in experiment [1] (setting [7]) is -7%; in experiment [1] (setting [8]), 47%; in experiment [1] (at 50.0 µM), 87.1% (active); in experiment [2] (setting [7]) it was 3%; in experiment [2] (setting [8]) it was 79% (active); in experiment [2] (at 50.0 µM) it was 86.3% (active). The growth inhibition in experiment [3] (setting [7]) was 9%; in experiment [3] (setting [8]) it was 89% (active); in experiment [3] (at 50.0 µM) it was 90.3% (active); in experiment [4] (setting [7]), 22%; in experiment [4] (setting [8]), 28%; in experiment [4] (at 50.0 µM), 40.1%. Besides, the growth inhibition in experiment [5] (setting [7]) was -23%; in experiment [5] (setting [8]), 66%; in experiment [5] (at 50.0 µM) it was 60.8%; in experiment [6] (setting [7]), 2%; in experiment [6] (setting [8]) it was 80% (active); in experiment [6] (at 50.0 µM) it was 79.2% (active).
As for `O=C(Nc1cccc2ccccc12)OCCCCCCl`, the growth inhibition in experiment [1] (setting [7]) is -2%; in experiment [1] (setting [8]), 97% (active); in experiment [1] (at 50.0 µM) it was 97% (active); in experiment [2] (setting [7]), -2%; in experiment [2] (setting [8]) it was 96% (active); in experiment [2] (at 50.0 µM), 97% (active). Moreover, the growth inhibition in experiment [3] (setting [7]) was 1%; in experiment [3] (setting [8]), 98% (active); in experiment [3] (at 50.0 µM), 97.1% (active); in experiment [4] (setting [7]), -6%; in experiment [4] (setting [8]), 95% (active); in experiment [4] (at 50.0 µM) it was 95.5% (active). Moreover, the growth inhibition in experiment [5] (setting [7]) is -5%; in experiment [5] (setting [8]), 93% (active); in experiment [5] (at 50.0 µM), 97.2% (active); in experiment [6] (setting [7]), -16%; in experiment [6] (setting [8]), 93% (active); in experiment [6] (at 50.0 µM) it was 97.4% (active).
For `Oc1ccc(N=Nc2ccccc2)c(O)c1.Oc1ccc(N=Nc2ccccc2)c(O)c1.[Cu]`, the growth inhibition is 13% in experiment [1] (setting [7]); 96% (active) in experiment [1] (setting [8]); 98.1% (active) in experiment [1] (at 50.0 µM); 16% in experiment [2] (setting [7]); 98% (active) in experiment [2] (setting [8]); 98.2% (active) in experiment [2] (at 50.0 µM). The growth inhibition in experiment [3] (setting [7]) was 21%; in experiment [3] (setting [8]) it was 97% (active); in experiment [3] (at 50.0 µM), 98.9% (active); in experiment [4] (setting [7]) it was 1%; in experiment [4] (setting [8]), 92% (active); in experiment [4] (at 50.0 µM), 97.3% (active). Moreover, the growth inhibition was 15% in experiment [5] (setting [7]); 95% (active) in experiment [5] (setting [8]); 97% (active) in experiment [5] (at 50.0 µM); 12% in experiment [6] (setting [7]); 96% (active) in experiment [6] (setting [8]); 97.1% (active) in experiment [6] (at 50.0 µM).
Consider `CCOC(=O)c1c(Cl)nnc(-c2ccccc2)c1-c1ccccc1`, for which the growth inhibition in experiment [1] (setting [7]) was 0%; in experiment [1] (setting [8]) it was 98% (active); in experiment [1] (at 50.0 µM) it was 98.2% (active); in experiment [2] (setting [7]), 1%; in experiment [2] (setting [8]), 99% (active); in experiment [2] (at 50.0 µM), 96.2% (active). In addition, the growth inhibition is -2% in experiment [3] (setting [7]); 98% (active) in experiment [3] (setting [8]); 96.3% (active) in experiment [3] (at 50.0 µM); 1% in experiment [4] (setting [7]); 97% (active) in experiment [4] (setting [8]); 92.3% (active) in experiment [4] (at 50.0 µM). Also, the growth inhibition in experiment [5] (setting [7]) is 13%; in experiment [5] (setting [8]) it was 98% (active); in experiment [5] (at 50.0 µM), 97.5% (active); in experiment [6] (setting [7]), -1%; in experiment [6] (setting [8]), 98% (active); in experiment [6] (at 50.0 µM) it was 98% (active).
Regarding `COc1ccc2ccc(OC)c(C=O)c2c1`, the growth inhibition in experiment [1] (setting [7]) was -158%; in experiment [1] (setting [8]) it was -119%; in experiment [1] (at 50.0 µM) it was 97.5% (active); in experiment [2] (setting [7]) it was -50%; in experiment [2] (setting [8]), -111%; in experiment [2] (at 50.0 µM) it was 10.2%. In addition, the growth inhibition in experiment [3] (setting [7]) is -65%; in experiment [3] (setting [8]) it was -60%; in experiment [3] (at 50.0 µM) it was -1%; in experiment [4] (setting [7]), -63%; in experiment [4] (setting [8]) it was -58%; in experiment [4] (at 50.0 µM), -28.2%. Moreover, the growth inhibition in experiment [5] (setting [7]) is -67%; in experiment [5] (setting [8]) it was -74%; in experiment [5] (at 50.0 µM), -25.6%; in experiment [6] (setting [7]), -144%; in experiment [6] (setting [8]) it was -107%; in experiment [6] (at 50.0 µM), 63.5%.
Take `CCOC(=O)NC(=S)Nc1ccsc1`: the growth inhibition in experiment [1] (setting [7]) was 0%; in experiment [1] (setting [8]), -7%; in experiment [1] (at 50.0 µM), 15.6%; in experiment [2] (setting [7]), -4%; in experiment [2] (setting [8]), -1%; in experiment [2] (at 50.0 µM), 11.4%. Further, the growth inhibition in experiment [3] (setting [7]) is 1%; in experiment [3] (setting [8]), 0%; in experiment [3] (at 50.0 µM), 11%; in experiment [4] (setting [7]) it was 0%; in experiment [4] (setting [8]), -13%; in experiment [4] (at 50.0 µM), 56.8%. Moreover, the growth inhibition in experiment [5] (setting [7]) was -3%; in experiment [5] (setting [8]), 3%; in experiment [5] (at 50.0 µM), 24.8%; in experiment [6] (setting [7]), -7%; in experiment [6] (setting [8]), 0%; in experiment [6] (at 50.0 µM), 29.9%.
